Source: PubChem BioAssay
Sa growth 42C – inhibitors of Staphylococcus aureus growth at 42 °C; S. aureus RN4220 growth, OD600, 20 h; active compounds read low; 170,000 compounds, 0.53% hits; relative growth, % (concentration not given with the values); AID 720641;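 active means relative growth at most 50% at the other temperature and 20+ points below 30 °C, or under 10% at both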
Sa helicase inh – S. aureus DNA helicase inhibition | 120,000 compounds, 0.05% hits | purified S. aureus helicase, fluorescence unwinding assay | inhibition, % (no concentration beside the values) | AID 485395; in the data active means inhibition above about 25%, passing the limit was not always enough
Numbers stand for hits; i = inactive; nt = not tested or not shown; ! = repeats disagree. Only some compounds are listed: those with a hit (about 0.52% of all), similar ones and a draw of the others.

SMILES	Sa growth 42C	Sa helicase inh
Cc1cc(C(=O)OC(C)C(=O)Nc2ccc(Cl)cc2Cl)c(C)o1 (centres undefined)	i	i
CCN1CCN(c2ccc(Nc3ccnc4cc5ccccc5cc34)cc2)CC1	i	48
Clc1ccc(-c2nc(NCc3ccco3)c3ccccc3n2)c(Cl)c1	i	i
Cn1nnnc1SCC1=C(C(=O)O)N2C(=O)C(NC(=O)C(O)c3ccccc3)C2SC1 (centres undefined)	-0.5	nt
CC1CCc2c(N3CCC(O)CC3)c(F)cc3c(=O)c(C(=O)O)cn1c23 (centres undefined)	-1.0	nt
COc1cccc(C(c2cc3c(cc2O)OCO3)N2CCCC2)c1O (centres undefined)	1.2	i
CO[C@H]1C=CO[C@@]2(C)Oc3c(C)c(O)c4c(O)c(c5c(nc6cc(C)ccn65)c4c3C2=O)NC(=O)C(C)=CC=C[C@H](C)[C@H](O)[C@@H](C)[C@@H](O)[C@@H](C)[C@H](OC(C)=O)[C@@H]1C	i	nt
Nc1nc(N)nc(SCC(=O)N2CCSC2c2ccccc2F)n1 (centres undefined)	i	i
c1cc2cc(C3=NCCN3)ccc2cc1C1=NCCN1	i	46
CCCC(=O)c1ccc(N=Cc2ccc(Cl)cc2Cl)cc1	i	i
O=C(NCc1ccc(Cl)cc1)c1ccc2c(=O)n(-c3ccccc3)c(=O)[nH]c2c1	i	i
CCc1ccc(C(=O)Nc2ccc(S(N)(=O)=O)cc2)cc1	i	nt
NC(=O)c1c(O)sc2c1CCCC2	i	i
N[C@@H](C(=O)N[C@@H]1C(=O)N2C(C(=O)O)=C(Cl)CS[C@H]12)c1ccccc1	-0.9	nt
CCN1/C(=C\C=C2\C(=O)N(C)C(=S)N2C)Sc2ccccc21	i	i
O=c1[nH]c(-c2ccccc2)cs1	i	i
Cn1c(SCc2ccccc2)nc2ccccc21	i	i
COC(=O)NCCCN1CCCC1=O	i	i
Cc1cc(SCC(=O)O)n2nc(C)c(-c3ccc(Cl)cc3)c2n1	i	i
N#CC(C#N)=NNc1ccc2c(c1)OCO2	0.6	i
COc1ccccc1C(=O)CSc1ccc(Cl)cc1	6.6	i
CN(C)c1cccc(N=Cc2c(O)n(-c3ccc(Cl)cc3)c(=O)[nH]c2=O)c1	i	i
COc1cccc(-c2ocnc2C(=O)Nc2ccc(N3Cc4ccccc4C3)cc2)c1	i	i
CC(=O)Nc1ccc(S(=O)(=O)NCC2CCN(CC3CCCCC3)CC2)cc1	i	i
CCN(CC)S(=O)(=O)c1ccc2c(c1)nc(CCC(=O)Oc1ccc3c(c1)OCO3)n2CC	i	i
SMILES	Sa growth 42C	Sa helicase inh
CC[C@H]1OC(=O)[C@H](C)[C@@H](O[C@H]2C[C@@](C)(OC)[C@@H](O)[C@H](C)O2)[C@H](C)[C@@H](O[C@@H]2O[C@H](C)C[C@H](N(C)C)[C@H]2O)[C@](C)(O)C[C@@H](C)/C(=N\OCOCCOC)[C@H](C)[C@@H](O)[C@]1(C)O	0.1	nt
CC(C)OC(=O)C(N)c1ccccc1 (centres undefined)	i	i
O=C1c2ccccc2C(=O)N1C1CCCCC1N1C(=O)c2ccccc2C1=O (centres undefined)	i	i
Cc1ccc(Nc2nc(C(=O)N(C)Cc3ccccc3)cs2)cc1	i	i
CCN(CC)c1nc(Nc2ccc(Cl)cc2)nc(N(CC)CC)n1	i	i
CC(C)(C)c1ccc(C(=O)Nc2ccc(S(N)(=O)=O)cc2)cc1	2.7	i
COC1=CC(=O)c2ccccc2C1=O	1.0	i
CCn1c(SC(C)C(=O)NCc2ccc(OC)cc2)nc2ccccc21 (centres undefined)	i	i
O=C(NCCSc1nnnn1-c1ccccc1)C(c1ccccc1)c1ccccc1	i	i
Cc1cccc2nc(-c3ccccn3)c(Nc3ccccc3)n12	i	nt
CO/N=C(/C(=O)NC1C(=O)N2C(C(=O)OC(C)OC(C)=O)=C(COC(N)=O)CSC12)c1ccco1 (centres undefined)	i	nt
NC[C@H]1O[C@H](O[C@H]2[C@H](O)[C@@H](O[C@H]3O[C@H](CO)[C@@H](O)[C@H](N)[C@H]3O)[C@H](N)C[C@@H]2N)[C@H](N)C[C@@H]1O	-0.6!	nt
COc1cc(/C=C(/NC(=O)C2CCCCC2)C(=O)N2CC3CC(C2)c2cccc(=O)n2C3)cc(OC)c1OC (centres undefined)	i	i
CC(C)n1ncc2c(C(=O)NCC3COc4ccccc4O3)cc(C3CC3)nc21 (centres undefined)	i	i
O=C(CCc1cn(Cc2ccc(F)cc2)c2ccccc12)NC1CCCC1	i	i
C#CC1(O)CCCCCCCCCCC1	i	i
Cc1cccc(NC(=S)Nc2c(C(C)C)cccc2C(C)C)c1	i	nt
Cc1ccc(Nc2nc(CN(C)CCCc3[nH]nc(N)c3C#N)cs2)cc1	-1.1	i
O=C1OCCC1Sc1ncnc2ccccc12 (centres undefined)	i	i
C[n+]1ccc(/C=C/c2ccc3c(c2)OCO3)c2ccccc21	0.0	i
Cc1[nH]n(-c2nc3ccccc3[nH]2)c(=O)c1C1OC(=O)c2ccccc21 (centres undefined)	i	i
O=c1ccc(=O)n(CN(c2ccccc2)c2ccccc2)[nH]1	i	i
CCC(=O)Nc1nnc(-c2ccc3c(c2)CCCC3)o1	-0.4	i
O=C(Oc1ccccc1)C1CCN(c2ccc(C(F)(F)F)cn2)CC1	i	nt
CCN1/C(=C\C=C2C(=O)OC(C)(C)OC2=O)Sc2ccccc21	i	i
SMILES	Sa growth 42C	Sa helicase inh
N=C1/C(=C/c2ccc(SC3CCCCC3)o2)C(=O)N=C2SC=CN12	8.4	i
CCCCN1C(=O)c2ccc(C(=O)OC3CCCCC3=O)cc2C1=O (centres undefined)	i	i
CN1CCN(c2c(F)cc3c(=O)c(C(=O)O)cn(CCF)c3c2F)CC1	i	nt
CCOc1ccc(OCCCCn2ccnc2)cc1	i	i
CN1CCc2c(OCc3ccc(Cl)cc3)cccc2C1=O	6.4	i
CCN1/C(=C/c2sc3ccccc3[n+]2CCO)Sc2ccccc21	i	44
Cc1ccc(Nc2ssc(=O)c2Cl)cc1C	i	i
CC(Sc1cccc[n+]1[O-])C(=O)N1CCN(C(=O)c2ccco2)CC1 (centres undefined)	i	i
[N-]=[N+]=c1c(=O)ccc2c(=O)c3ccccc3c(=O)c1=2	6.1	i
O=c1cc(-c2ccccc2)c2ccc(O)c(O)c2o1	nt	58.0
Cc1ccc(S(=O)(=O)/N=C2/C=C(Sc3ncn[nH]3)C(=O)c3ccccc32)cc1	2.1	i
c1ccc(-c2ccc(C(c3ccccc3)n3ccnc3)cc2)cc1 (centres undefined)	1.6	nt
CCCNC(=O)CSc1nc2nc(C)c(Cc3ccccc3C)c(C)n2n1	i	i
